Data reported in PubChem BioAssay (Tox21).
Several values for one entry are separate records, joined by “and”; a condition that tells them apart may be missing. Equal values may be shown once. Records with an inconclusive call do not appear. Unmarked numbers belong to inactive results. Activity calls are given as the source filed them. The call rests on the fitted dose curve; in most records, active means well fitted cell-killing curve with a large enough effect in the repeat runs; inconclusive means weak or mixed curves; inactive means flat fitted curve, though single readings scatter.

test: qHTS RealTime-Glo MT Cell Viability Assay in HepG2 cells - 24 hour (AID 1224867); details: RealTime-Glo luminescence; series mostly up to 76.8 µM; activity change, negative = cytotoxicity: at the top concentration; further: nearly all actives have a fitted effect of over 50% in size
Source text: U.S. Tox21 Program National Center for Advancing Translational Sciences [NCATS] NIH Chemical Genomics Center [NCGC] U.S. Environmental Protection Agency [EPA] National Institutes of Environmental Health Sciences [NIEHS] National Toxicology Program [NTP] U.S. Food and Drug Administration [FDA] Tox21 Assay Overview: Measure of cell viability is critical in the cell-base assay. Analysis of cell viability is necessary for the characterization of cell responses to cytotoxic drugs and environmental stress. A RealTime-Glo MT Cell Viability Assay to monitor cell viability in real time of continues cell culture during 40 hours of compound treatment was used to screen Tox21 10K library compounds in HepG2 cells. The RealTime-Glo MT Cell Viability Assay is a nonlytic, homogeneous, bioluminescent method to measure cell viability in real time using a simple, plate-based method. The assay involves adding NanoLuc luciferase and a cell-permeant prosubstrate to cells in culture. Viable cells reduce the proprietary prosubstrate to generate a substrate for NanoLuc luciferase. This substrate diffuses from cells into the surrounding culture medium, where it is rapidly used by the NanoLuc Enzyme to produce a luminescent signal. The signal correlates with the number of viable cells, making the assay well suited for cytotoxicity studies.
Tox21 Assay Protocol Summary: The mixture of HepG2 cell suspension and reagents were dispensed at 600cells/6 ul/well in 1536-well tissue culture treated black solid bottom plates using a Multidrop dispenser. After the assay plates were incubated at a 37 C/5% CO2 incubator for 5 hours, 23 nL of compounds dissolved in DMSO, positive and negative controls was transferred to the assay plate by a pintool work station. The plates were incubated at 37 C for 40 hours. The luminescence intensity were measured at 0h, 8h, 16h, 24h, 32h and 40h time points using ViewLux plate reader during compound treatment.
On the % scale 0 is the no-effect control and ±100 the full control effect; potency means the concentration at half of the fitted maximal effect.

SMILES | activity change, negative = cytotoxicity | Potency
OC1CCCc2ccccc21 (stereo not given) | 0.974% | 
COc1ccc2c(c1)c(CC(=O)OC/C=C(\C)CC/C=C(\C)CCC=C(C)C)c(C)n2C(=O)c1ccc(Cl)cc1 | -4% [at 35.3 µM] | 
COc1ccc(NC(=O)CC(C)=O)cc1 | 0.659% | 
O=C(O)c1cc(O)c2ccccc2c1O |  | 19.5 µM (active)
C#C[C@]1(OC(C)=O)CC[C@H]2[C@@H]3CCC4=C/C(=N/O)CC[C@@H]4[C@H]3CC[C@@]21CC | -17.9% [at 35.3 µM] | 
CCC(CC)C(C)CCOC(C)=O (stereo not given) | -0.436% | 
CCC(COC(=O)CCS)(COC(=O)CCS)COC(=O)CCS | 6.71% | 
COC1=C(OC)C(=O)C(CCCCCCCCCCO)=C(C)C1=O | -21% [at 35.3 µM] | 
CC(=O)c1ccc(C(C)=O)cc1 | 3.64% | 
O=C(O)c1ccc2cc(C(=O)O)ccc2c1 | -4.1% | 
CNC(=O)c1ccccc1Sc1ccc2c(/C=C/c3ccccn3)n[nH]c2c1 | -22.1% [at 35.3 µM] | 
Cc1ccc(-c2ccccc2)cc1 | 0.306% | 
CCCCC/C=C\C/C=C\CCCCCCCC(=O)O |  | inactive
CN1CCCCC1CCN1c2ccccc2Sc2ccc(S(C)=O)cc21 (stereo not given) | -0.815% [at 35.3 µM] | 
CCCCC(CC)COC(=O)CCCCC(=O)OCc1ccccc1 (stereo not given) | -6.43% | 
O=C1NC(=O)[C@@H]2CC=CC[C@H]12 | -2.27% | 
Cc1ccc(N/N=c2\c(=O)cc/c(=N\Nc3ccc(S(=O)(=O)O)cc3)c2=O)c(C)c1 | -17.9% | 
CN1CCC[C@@H]1CCO[C@](C)(c1ccccc1)c1ccc(Cl)cc1 |  | 23.9 µM (active)
CC(C)CCOC(=O)/C=C/c1ccccc1 | 0.713% | 
CCOC(=O)c1ccc(C2CCC(NC[C@H](O)COc3ccc(O)c(NS(C)(=O)=O)c3)CC2)cc1 (stereo not given in full) |  | 45.2 µM (active)

SMILES | activity change, negative = cytotoxicity | Potency
C=C(C)C(=O)OCCCCCCCCCC | -0.621% | 
FC(F)(F)c1cccc(Cl)c1 | 0.14% | 
CCN(CC)C(=O)c1cc(S(=O)(=O)Cc2ccccc2)c(N2CCC(c3ccccc3)CC2)cc1N(CC)CCN(C)C |  | 17.2 µM (active)
COc1ccc(-c2coc3cc(O)ccc3c2=O)cc1 | -3.3% | 
COC(=O)Nc1nc2ccc(C(=O)c3ccccc3)cc2[nH]1 | -14.8% [at 35.3 µM] | 
Cc1cccc(C(=O)O)c1O | 1.78% [at 35.3 µM] | 
c1ccc(C(O[C@@H]2CCCN(CCc3ccc4c(c3)OCO4)C2)c2ccccc2)cc1 | -16.6% | 
CC[C@H](C)COC(=O)/C=C/c1ccc(N=Cc2ccc(OC)cc2)cc1 | -2.9% | 
CCC(C)(CCC(C)C)C(=O)[O][Sn]([CH3])([CH3])[O]C(=O)C(C)(CC)CCC(C)C (stereo not given) | 0.0979% | 
CN(C)c1ccc(C(=C2C=CC(=[N+](C)C)C=C2)c2ccc(N(C)C)cc2)cc1 |  | 24.4 µM (active) and 24.5 µM (active) and 10.7 µM (active)
O=C(/C=C/c1ccccc1)OC/C=C/c1ccccc1 | -9.13% | 
C=CCCC(=O)/C=C/C1C(C)=CCCC1(C)C (stereo not given) | -10.8% | 
Cc1ccc(C)cc1 | 1% | 
CCCCC(CC)CN1CN(CC(CC)CCCC)CC(C)(N)C1 (stereo not given) |  | 16.9 µM (active)
O=C1c2ccccc2C(=O)N1SC1CCCCC1 |  | 38.9 µM (active)
CC(C)(C)NSc1nc2ccccc2s1 | -0.802% | 
CC1(C)[C@@H](O)CC[C@]2(C)[C@H]3C(=O)C=C4[C@@H]5C[C@@](C)(C(=O)O)CC[C@]5(C)CC[C@@]4(C)[C@]3(C)CC[C@@H]12 | -1.16% | 
CCCCCCCCCCC[C@@H](C[C@@H]1OC(=O)[C@H]1CCCCCC)OC(=O)[C@H](CC(C)C)NC=O | -10.8% [at 35.3 µM] | 
Fc1ccc(C(c2ccc(F)cc2)N2CCNCC2)cc1 | -9.97% [at 35.3 µM] | 
C=Cc1ccccc1C=C | 0.764% [at 200 µM] | 
